From PubChem BioAssay
KB-3-1 tox = qHTS assay for MDR1-selective chemotherapeutics: Primary screen using the parental adenocarcinoma cell KB-3-1 | Potency, µM (doses to about 46.1 µM), actives largely listed as cytotoxic | hit rate 1.4% among 400,000 | AID 1347075, 2019 | KB-3-1 viability, CellTiter-Glo ATP luminescence, 72 h; note: nearly all actives have a fitted effect of over 60% in size
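Cytotoxicity in the drug-sensitive parental line KB-3-1 was scored as loss of CellTiter-Glo luminescence following 72 h incubation with compound. Values come from curve fitting of normalized concentration-response data.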
KB-V1 cytotox = qHTS assay for MDR1-selective chemotherapeutics: Primary screen using the drug-selected MDR subline cells KB-V1; KB-V1 MDR cells viability, CellTiter-Glo, 72 h; Potency, µM (highest dose often 46.1 µM), most hits filed as cytotoxic; hit rate 3.4% among 400,000; note: nearly all actives have a fitted effect of over 60% in size
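KB-V1 cells (P-gp-expressing MDR subline of KB-3-1) in phenol-red-free DMEM with 10% FBS were exposed to library compounds over a concentration series for 72 h at 37 degrees C. Viability read by CellTiter-Glo luminescence; concentration-effect curves fitted after normalization.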
TDP1 cell CPT = qHTS for Inhibitors of human tyrosyl-DNA phosphodiesterase 1 (TDP1): qHTS in cells in presence of CPT; chicken DT40 Tdp1-/-;hTDP1 cells + 20 nM CPT, ATP luminescence, 48 h; Potency, µM (series often up to 46.2 µM), without a hit: top-dose activity change, negative = growth inhibition, hits mostly inhibitors; hit rate 12% among 420,000; AID 686979, 2013; note: nearly all actives have a fitted effect of over 55% in size
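Chicken DT40 Tdp1-/- cells complemented with human TDP1, 400 cells/well, exposed to compounds plus 20 nM camptothecin for at least 48 h at 37 C; viability read as ATP content by CellTiter-Glo luminescence.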
HT1080-NT tox = qHTS for induction of synthetic lethality in tumor cells producing 2HG: qHTS for the HT-1080-NT fibrosarcoma cell line; hit rate 1.6% among 360,000; Potency, µM (titrated, usually from 46.1 µM), inactives show at the highest dose activity, negative = less viability, hits mostly cytotoxic; HT-1080-NT fibrosarcoma viability, CellTiter-Glo ATP luminescence, 48 h;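 note: NT is the 2HG producing partner of a matched IDH1 knockdown line; 0% = DMSO-treated cells and -100% = media-only wells without cells; nearly all actives have a fitted effect of over 55% in size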
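HT-1080-NT; 750 cells/well; 5% FBS RPMI; 48 h compound, 37 degrees C; CellTiter-Glo luminescence; curve fitting and curve-class assignment.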
HT1080 IDH1KD tx = qHTS for induction of synthetic lethality in tumor cells producing 2HG: qHTS for the HT-1080-IDH1KD cell line; HT-1080 IDH1 knockdown viability, ATP luminescence, 48 h; Potency, µM (doses to about 46.1 µM), without a hit: top-dose activity, negative = toxicity, actives largely listed as cytotoxic; hit rate 2% among 360,000; AID 686971, 2013;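 note: 0% = DMSO wells and -100% = cell-free medium wells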
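Knockdown cells (IDH1KD HT-1080) received compounds 2 h after plating at 750 cells/well and were kept 48 h at 37 °C in 5% FBS RPMI. A CellTiter-Glo luminescence read gave % activity for curve fitting.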
DT40 TDP1 no CPT = qHTS for Inhibitors of human tyrosyl-DNA phosphodiesterase 1 (TDP1): qHTS in cells in absence of CPT | DT40 Tdp1-/- hTDP1 cells, no CPT, ATP luminescence, 48 h | Potency, µM (doses to about 46.2 µM), inactives show top-dose activity change, negative = growth inhibition, usual class: inhibitors | hit rate 15% among 420,000 | AID 686978, 2013; note: nearly all actives have a fitted effect of over 55% in size
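Luminescent ATP content (CellTiter-Glo) served as the growth readout. Knockout chicken DT40 cells expressing human TDP1 were exposed to compounds without camptothecin for a minimum 48 hr at 37 °C.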
* = called active by the depositor. Shown are actives, neighbours in structure and some others; about 19% of the full set was active somewhere. Calls come from the whole dose curve; as a rule, active = well fitted curve in the direction sought with a large enough effect; inconclusive = small, poorly fitted or top-dose-only effect, or another doubt; inactive = no such curve, though single readings can be large; an effect the other way counts as inactive or inconclusive. Unless noted, % is set by controls: 0 for no effect and ±100 for the full control effect; potency is the fitted concentration of half-maximal effect.

Screening CC(=O)N1c2ccc(S(=O)(=O)N(C)CC(=O)N(Cc3ccccc3)C(C)C)cc2CC1C (stereo unspecified) returned KB-3-1 tox inactive, KB-V1 cytotox inactive, TDP1 cell CPT inconclusive and DT40 TDP1 no CPT inconclusive.
`CC1=C(C(=O)N2CCOCC2)CC(CC(=O)NCCCN(C)C)C(=O)N1Cc1ccc(F)cc1` (stereo unspecified) gave KB-3-1 tox inactive, KB-V1 cytotox inactive, TDP1 cell CPT 11.4%, HT1080-NT tox 22.9%, HT1080 IDH1KD tx 20.0% and DT40 TDP1 no CPT 15.7%.
Cc1ccccc1C(=O)Nc1cccc(C(=O)N/N=C/c2ccccn2)c1 was read as KB-3-1 tox inactive, KB-V1 cytotox inactive, TDP1 cell CPT -13.1%, HT1080-NT tox -20.1%, HT1080 IDH1KD tx -3.1% and DT40 TDP1 no CPT -22.7%.
Screening OCC1(Cc2ccccc2)CCCN(Cc2ccc(-c3ccco3)cc2)C1 (stereo unspecified) returned KB-3-1 tox inactive, KB-V1 cytotox inactive, TDP1 cell CPT inconclusive, HT1080-NT tox inconclusive, HT1080 IDH1KD tx inconclusive and DT40 TDP1 no CPT 23.1µM*.
`CN(c1ccccc1)S(=O)(=O)c1ccc(C(=O)NCc2ccco2)cc1` gave KB-3-1 tox inactive, KB-V1 cytotox inactive, TDP1 cell CPT inconclusive, HT1080-NT tox -4.8%, HT1080 IDH1KD tx -8.5% and DT40 TDP1 no CPT 16.4µM*.
O=C(O)C1CCN(C(=O)c2ccc(Cl)cc2)CC1 was read as KB-3-1 tox inactive, KB-V1 cytotox inactive, TDP1 cell CPT 1.1%, HT1080-NT tox 11.0%, HT1080 IDH1KD tx 11.6% and DT40 TDP1 no CPT 2.7%.
For COc1cccc(NC(=O)CC2Nc3cc(C)c(C)cc3NC2=O)c1 (stereo unspecified) the results were KB-3-1 tox inactive, KB-V1 cytotox inactive, TDP1 cell CPT inconclusive and DT40 TDP1 no CPT inconclusive.
`CCc1ccc(NC(=O)c2cc(=O)c3ccc(C)c(C)c3o2)cc1` gave KB-3-1 tox inactive, KB-V1 cytotox 5.8µM*, TDP1 cell CPT 4.11µM* and DT40 TDP1 no CPT 3.26µM*.
For O=c1cc(CN2CCN(c3ccccc3)CC2)nc2scc(-c3ccccc3)n12 the results were KB-3-1 tox inactive, KB-V1 cytotox inconclusive, TDP1 cell CPT inconclusive, HT1080-NT tox -9.3%, HT1080 IDH1KD tx -2.5% and DT40 TDP1 no CPT 23.1µM*.
CN(CC(=O)Nc1cccc(F)c1)C(=O)c1cn(-c2ccccc2)nc1-c1cccs1 was read as KB-3-1 tox inconclusive, KB-V1 cytotox inconclusive, TDP1 cell CPT inconclusive, HT1080-NT tox -9.8%, HT1080 IDH1KD tx -10.2% and DT40 TDP1 no CPT 13µM*.
`O=C(c1ccc(S(=O)(=O)N2CCCCCC2)cc1)N1CCCC(C(F)(F)F)C1` (stereo unspecified) gave KB-3-1 tox inactive, KB-V1 cytotox inactive, TDP1 cell CPT inconclusive, HT1080-NT tox 4.5%, HT1080 IDH1KD tx 1.6% and DT40 TDP1 no CPT inconclusive.
`CS(=O)c1ccccc1O` (stereo unspecified) gave KB-3-1 tox inactive, KB-V1 cytotox inactive, TDP1 cell CPT 22.0%, HT1080-NT tox 23.7%, HT1080 IDH1KD tx 20.8% and DT40 TDP1 no CPT 17.1%.
Cc1ccc(C)c(Nc2nc(N)c3ccccc3n2)c1 was read as KB-3-1 tox inconclusive, KB-V1 cytotox inactive, TDP1 cell CPT inconclusive, HT1080-NT tox -10.4%, HT1080 IDH1KD tx -21.4% and DT40 TDP1 no CPT 18.4µM*.
`O=S1(=O)N=C(Oc2ccccc2C(F)(F)F)c2ccccc21` gave KB-3-1 tox inactive and KB-V1 cytotox inconclusive.
COc1ccc(S(=O)(=O)N2CCN(CCOc3ccccc3Cl)CC2)cc1OC was read as KB-3-1 tox inactive, KB-V1 cytotox inconclusive, TDP1 cell CPT 23.1µM*, HT1080-NT tox 1.9%, HT1080 IDH1KD tx -11.7% and DT40 TDP1 no CPT inconclusive.
Screening Cc1cc(C(=O)N2CCN(c3ccc(C(F)(F)F)cn3)CC2)c(C)o1 returned KB-3-1 tox inactive, KB-V1 cytotox inconclusive, TDP1 cell CPT inconclusive, HT1080-NT tox inconclusive, HT1080 IDH1KD tx -5.2% and DT40 TDP1 no CPT 10.3µM*.
Screening CCC(C)c1ccc(NC(=S)NC(C)C2CCCO2)cc1 (stereo unspecified) returned KB-3-1 tox inactive, KB-V1 cytotox inactive, TDP1 cell CPT -17.5%, HT1080-NT tox -0.2%, HT1080 IDH1KD tx -6.3% and DT40 TDP1 no CPT 25.9µM*.
For CCOC(=O)[C@H]1[C@H]2COc3ccc(C)cc3[C@@H]2N2C(=O)CN(Cc3ccccc3)C(=O)[C@@]12C the results were KB-3-1 tox inactive, KB-V1 cytotox inactive, TDP1 cell CPT inconclusive, HT1080-NT tox 9.3%, HT1080 IDH1KD tx 7.7% and DT40 TDP1 no CPT inconclusive.
Screening CCCCCn1c(=O)[nH]c2cc(C(=O)NCc3ccc(F)cc3)ccc2c1=O returned KB-3-1 tox inactive, KB-V1 cytotox inactive, TDP1 cell CPT -17.1% and DT40 TDP1 no CPT -17.0%.
Screening CN1CCN(c2ccc([N+](=O)[O-])cc2C(=O)c2ccc(Br)cc2)CC1 returned KB-3-1 tox 2.91µM*, KB-V1 cytotox 4.11µM*, TDP1 cell CPT 2.31µM*, HT1080-NT tox 13µM*, HT1080 IDH1KD tx 14.6µM* and DT40 TDP1 no CPT 5.17µM*.
`O=C(/C=C/c1ccc(F)cc1)c1ccc(N2CCOCC2)cc1` gave KB-3-1 tox inactive, KB-V1 cytotox inactive, TDP1 cell CPT 20.6µM*, HT1080-NT tox -1.6%, HT1080 IDH1KD tx 5.4% and DT40 TDP1 no CPT inconclusive.
`CCC(C)c1ccc(OCC(=O)Nc2ccc(-c3nc4ncccc4o3)cc2)cc1` (stereo unspecified) gave KB-3-1 tox inactive, KB-V1 cytotox inactive, TDP1 cell CPT inconclusive and DT40 TDP1 no CPT inconclusive.
